From PubChem
Compounds with a hit are over-represented: about 2.9% of the library has one in this group of screens.
H9c2 protect: myocardial damage modulation in H9c2 cells. H9c2 cardiomyocytes, H2O2 injury protection, ATPLite, 2 h. AID 588492. actives 0.63% (n = 360,000). protection from H2O2 cell death, % at 20 µM;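 active means compounds giving at least 50% protection of heart cells from peroxide-induced death in the single-dose screen, raw or plate-pattern-corrected value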;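 further: 0% = DMSO wells with peroxide and 100% = DMSO wells without peroxide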
H9c2 TAG inh: inhibitors of triacylglycerol accumulation. H9c2 cells, Nile Red lipid (TAG) fluorescence; cells loaded with 200 µM oleic acid. inhibition, % at 12.5 µM. actives 0.66% (n = 230,000). AID 651582;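 active means pattern-corrected inhibition of lipid staining of at least 50% with the nuclear-stain viability signal not falling by more than 50%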;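 further: 0% = DMSO wells and 100% = triacsin C control wells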
APOBEC3A inh: human APOBEC3A DNA deaminase inhibition. recombinant A3A, FAM/TAMRA ssDNA deamination fluorescence. inhibition, % at 20 µM. actives 0.41% (n = 330,000). AID 493011;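 active means at least 40% inhibition at 20 µM here, with at most 30% in a related deaminase screen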;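 further: plate controls were A3A with DMSO for no effect and wells lacking A3A enzyme for full effect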
Target sequence (P31941 whole entry, looked up): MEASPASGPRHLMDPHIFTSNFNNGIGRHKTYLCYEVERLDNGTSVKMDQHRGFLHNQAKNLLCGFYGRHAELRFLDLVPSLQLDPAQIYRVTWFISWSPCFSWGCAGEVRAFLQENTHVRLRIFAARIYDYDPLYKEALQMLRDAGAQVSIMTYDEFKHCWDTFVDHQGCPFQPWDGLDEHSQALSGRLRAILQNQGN
APOBEC3G inh: inhibitors of human APOBEC3G DNA deaminase | actives 0.28% (n = 330,000) | inhibition, % at 20 µM | AID 493012 | Q9HC16 | recombinant A3G, ssDNA deamination FAM/TAMRA fluorescence;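 active means inhibition of at least 40% at 20 µM, with no more than 30% in the related APOBEC3A deaminase screen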;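 further: plate controls were DMSO wells with A3G for no effect and wells lacking A3G enzyme for full effect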
Target sequence (Q9HC16 whole entry, looked up): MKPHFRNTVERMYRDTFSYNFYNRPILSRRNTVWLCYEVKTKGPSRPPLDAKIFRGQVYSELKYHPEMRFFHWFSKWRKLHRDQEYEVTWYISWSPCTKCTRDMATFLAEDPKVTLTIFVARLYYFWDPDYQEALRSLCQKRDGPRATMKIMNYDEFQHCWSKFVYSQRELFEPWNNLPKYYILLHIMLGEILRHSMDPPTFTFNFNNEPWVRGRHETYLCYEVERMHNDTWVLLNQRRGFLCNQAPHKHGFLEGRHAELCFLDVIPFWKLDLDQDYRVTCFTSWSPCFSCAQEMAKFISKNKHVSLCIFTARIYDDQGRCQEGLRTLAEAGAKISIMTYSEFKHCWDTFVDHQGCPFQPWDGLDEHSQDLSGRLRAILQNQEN
NadD inh: blocks S. aureus nicotinate mononucleotide adenylyltransferase. purified NadD enzyme, colorimetric absorbance read-out. inhibition, % at 20 µM. actives 0.78% (n = 360,000). AID 602399; in the data active means inhibition above about 26%
PfGluPho inh: PfG6PD (Plasmodium falciparum) enzyme inhibition; AID 504690; inhibition, % at 20 µM; actives 0.78% (n = 350,000); PfGluPho enzyme, NADPH resazurin-diaphorase fluorescence;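 active means inhibition reaching at least a set limit at 20 µM in the primary screen, cut at about 59% in these data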;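 further: 0% = DMSO wells with substrate and 100% = DMSO wells lacking glucose-6-phosphate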
The depositor's hits bear a star; · = not tested or not shown.

SMILES	H9c2 protect	H9c2 TAG inh	APOBEC3A inh	APOBEC3G inh	NadD inh	PfGluPho inh
CCN(C(=S)Nc1cccnc1)c1ccccc1	-6	2	1	1	-3	7
CN(C)C(=O)/C=C\c1cn(-c2ccccc2)nc1-c1ccc2c(c1)OCCO2	52*	12	-1	-1	-2	24
Cc1cc(/C=C(/C#N)c2nc3ccccc3[nH]2)c(C)n1-c1cccc([N+](=O)[O-])c1	44	42	1	-2	41*	19
CCCn1c(C2CCCN2c2nc(C)cs2)nc2cc(Cl)c(Cl)cc21 (stereo not drawn)	4	-6	-2	-6	2	3
CCn1nc(C(=O)Nc2nc(-c3ccccn3)cs2)c2ccccc2c1=O	79*	-19	-4	-10	-1	-3
CC(C)(C)NC(=O)C1c2ccccc2OCC(=O)N1CCCN1CCOCC1 (stereo not drawn)	·	·	·	·	8	·
COC(=O)c1ccc(COC(=O)[C@@H]2CC(O)CN2S(=O)(=O)c2ccccc2[N+](=O)[O-])cc1 (stereo partly drawn)	-4	11	-4	-6	-8	0
Cc1cc(=O)oc2cc(OCC(=O)OCC(=O)NC3CC3)ccc12	28	10	0	-4	-4	-4
Cn1c(=O)c2c(nc(Br)n2Cc2ccc3ccccc3c2)n(C)c1=O	87*	·	2	8	-2	2
COc1ncnc(-c2ccccc2)c1-c1ccccc1	-2	-3	3	0	-3	-22
O=C(Nc1ccc(F)c(Cl)c1)Nc1nnc([C@@H]2O[C@H](CO)[C@@H](O)[C@H]2O)s1	0	-6	·	·	0	·
Cc1ccc(-n2cc(-c3ccccc3)c3c(N4CCOCC4)ncnc32)cc1	57*	11	·	·	2	-1
Nc1ccc(OCCCc2c(N)nc(N)nc2N)cc1	-2	·	16	29	44*	8
COC1C(CO)OC(n2c3c(Cl)cccc3c3c4c(c5c6cccc(Cl)c6[nH]c5c32)C(=O)NC4=O)C(O)C1O (stereo not drawn)	8	72*	·	·	11	18
O=C(O)C1CCCN1C(=O)C1CCN(S(=O)(=O)c2cccc(C(F)(F)F)c2)CC1 (stereo not drawn)	1	13	2	-10	1	-2
C(=Cc1c[nH]c2ccccc12)c1ccc2ccccc2n1	-19	-27	·	·	11	46
CCn1c(SCC(=O)Nc2nc(-c3ccc(C)cc3)cs2)nnc1-c1ccccc1	-12	28	2	3	14	18
CCN1/C(=C/C=C/c2oc3ccc4ccccc4c3[n+]2CC)Oc2ccc3ccccc3c21	·	·	-98	-268	·	60*
COc1ccc(C=NN=C2c3ccccc3-c3ccccc32)cc1OC	23	12	·	·	0	26
CC(=O)Nc1ccc(C(=O)Nc2nc(-c3ccccn3)cs2)cc1	70*	5	0	-2	6	23
CN(C)c1nc(N)c(C#N)c(C#N)c1C#N	15	2	·	·	-1	-5
CN(CC(=O)Nc1ccccc1Br)C(=O)CCc1nc2ccccc2c(=O)[nH]1	73*	15	-2	-10	1	5
C#CCOCCOCCOCCNc1nc(N2CCN(C(=O)C(Cc3cc4ccccc4[nH]3)n3cc(C(N)C(C)CC)nn3)CC2)nc(N2CCN(C(=O)C(Cc3cc4ccccc4[nH]3)n3cc(C(N)C(C)CC)nn3)CC2)n1 (stereo not drawn)	-1	-1	-4	-7	42*	61*
O=C1N[C@H]2CC=C[C@H]2Nc2ccccc21	51*	-4	5	4	2	31
CCN(CC)CCNc1ccc(CO)c2sc3ccccc3c(=O)c12	10	22	12	0	0	11
SMILES	H9c2 protect	H9c2 TAG inh	APOBEC3A inh	APOBEC3G inh	NadD inh	PfGluPho inh
O=C(c1ccco1)N(CCC(c1ccccc1)c1ccco1)Cc1ccco1 (stereo not drawn)	10	-10	11	3	45*	16
CCOC(=O)c1nc2sc(C)c(C)c2c(=O)[nH]1	0	·	-1	-7	-3	22
COc1ccc(/C=N/Nc2nc(C)cc(-c3ccccc3)n2)c(OC)c1	4	29	-3	-1	-4	0
CC(=O)c1cccc(-c2cnc3c(NC=O)cc(-c4ccccc4F)cn23)c1	59*	6	·	·	1	·
COc1ccc2nc(C)cc(N/N=C/c3ccccc3)c2c1	-22	66*	2	-7	1	22
COc1cc(CNc2ccc3[nH]c(=O)[nH]c3c2)ccc1OCC(=O)NC(C)(C)C	39	6	1	-1	4	46
Cc1cccc(NC(=O)C2CCCN(S(=O)(=O)c3ccc4[nH]c(=O)ccc4c3)C2)n1 (stereo not drawn)	-3	·	0	-3	4	-6
C#CCOc1ccc(C2C(C#N)=C(N)Oc3cc(O)ccc32)cc1 (stereo not drawn)	4	-1	6	-7	10	-35
N#C/C(=C\c1ccc(-c2ccc(F)cc2)o1)C(=O)Nc1nc(-c2cccs2)cs1	-5	·	0	0	26	-12
CCCCN(c1nc2ccccc2nc1Cl)S(=O)(=O)c1ccc(C)cc1	-18	·	2	-5	-7	16
COC(=O)c1c(NC(=O)c2ccc(C)cc2)csc1C	-3	2	-2	1	-1	42
Cc1ccc(/C=C2/SC(=S)N(CCCC(=O)Nc3cc([N+](=O)[O-])ccc3O)C2=O)cc1	-10	11	3	-2	51*	-7
O=C(CN1C(=O)/C(=C2\SC(=S)N(CCS(=O)(=O)O)C2=O)c2ccccc21)Nc1cccc(Br)c1	-1	·	·	·	51*	24
S=c1[nH]nc(Nc2cccc(Cl)c2)s1	8	-11	-1	23	-3	-9
CCC(c1nnnn1Cc1ccco1)N(Cc1cc2cc(C)cc(C)c2[nH]c1=O)CC1CCCO1 (stereo not drawn)	62*	11	2	4	2	2
CCN1CCN(c2ccc(S(=O)(=O)N3CCCCC3)cc2NC(=O)COc2ccccc2)CC1	9	-1	13	-9	-6	3
CCCn1c(NC(=O)c2ccc(C)cc2)nc2ccccc21	39	-17	-3	-5	2	19
CCNC1=C(Cl)C(=O)c2ccccc2C1=O	-21	62*	7	-2	-2	-105
Cc1ccc(NC2=Nc3ccccc3N3C2=Nc2c(c(C)nn2-c2ccccc2)C3c2ccc(O)c(O)c2)cc1 (stereo not drawn)	49	110*	·	·	61*	-5
COc1ccc(CSC(=S)NNc2ccccc2)cc1	-10	-5	·	·	2	16
COc1ccc2[nH]cc(C(=O)CCl)c2c1	-2	72*	2	-2	5	9
COc1ccc(NC(=O)c2cc(C)nc3ccccc23)cc1S(=O)(=O)N1CCOCC1	-3	9	0	-4	-2	-5
CC1=NN(c2ccccc2)C(=O)/C1=C\c1ccc(Oc2ccc([N+](=O)[O-])cc2[N+](=O)[O-])cc1	-16	-2	-3	-4	30*	29
COc1cccc(/C=N/Nc2ncnc3scc(-c4ccccc4)c23)c1OC	60*	·	-1	-7	1	11
